# The whole screen tested about 320,000 compounds, of which about 2,100 (0.66%) were called active. Roughly 53% stayed inconclusive and do not appear here. Calls come from the whole dose curve; as a rule, active = well fitted inhibition curve with a large enough effect in the signal ratio, with a control signal flat (not every such curve was filed as active); inconclusive = small, poorly fitted or top-dose-only effect, or effect the other way, or a change in a side signal; inactive = flat fitted curve, though single readings scatter; the % refers to the signal ratio. The list comes from a sample in which actives are over-represented; it also holds similar structures and randomly drawn compounds.
# Experiment: qHTS Assay for Lipid Storage Modulators in Drosophila S3 Cells;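 for cell number change: cells counted by Cell Tracker Red CMTPX staining in the red channel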; for lipid storage change, negative = inhibition: % is set by controls: 0 for no effect and ±100 for the full control effect
# Details: BODIPY lipid droplet fluorescence, 18-24 h, cells fed with added oleic acid; cell number change: measured here: cell count max response; series mostly up to 46.1 µM; lipid storage change, negative = inhibition: at the top concentration
# Procedure, shortened: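 Drosophila S3 cells loaded with oleic acid (400 uM, as added) and compounds at several concentrations; lipid droplets imaged by 488-nm laser-scanning cytometry, 500–530 nm intensity and object ratio to cell channel. Percent activity normalized to 20 uM Triacsin C.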
# Potency is the fitted concentration of half-maximal effect.
Compound,"lipid storage change, negative = inhibition",cell number change [%],Potency,outcome
Cc1[nH]n(-c2ccccc2)c(=O)c1N=Nc1ccccc1C(=O)N1CCOCC1,–,-24.3,–,inactive
Oc1ccc2ccccc2c1N=Nc1ccc(F)cc1,–,-18.6,5.8 µM (active),–
CC(C)c1ccc2c(c1)[C@H]1OCC[C@H]1[C@@H](c1cccs1)N2,21% (inactive),-7.55,–,–
O=C(O)c1cc(=O)c2cc(Cl)ccc2o1,–,-8.2,23.1 µM (active),–
CCCNC(=S)Nc1ccc(Cl)cc1C,-8.54% (inactive),-19.9,–,–
CCOc1ccc(-c2cc(C(=O)OC)nc3c2c(=O)n(C)c(=O)n3C)cc1,-8% (inactive),0.241,–,–
Cc1ccc(N=Cc2ccc(O)cc2O)cc1F,28.9% (inactive),–,–,–
CCCN1CCc2c(sc(NC(=S)NC(=O)c3ccccc3)c2C#N)C1,-2.06% (inactive),3.88,–,–
CCc1nn(CC(=O)NCCCN(CC)CC)c(=O)c2cc3sc(C)cc3n12,11% (inactive),7.9,–,–
O=C(CCl)N(C/C=C/c1ccccc1)c1ccc2c(c1)OCCO2,8.7% (inactive),–,–,–
CC1=CC2=NC(=O)/C(=C\c3ccc(-c4ccc(Cl)cc4)o3)C(=N)N2O1,-14% (inactive),5.59,–,–
CCOC(=O)c1cc(NC(=O)Cc2ccc(S(=O)(=O)N3CCOCC3)s2)cc(C(=O)OCC)c1,–,-15.4,1.16 µM (active),–
CNC(=S)Nc1cc(C(=O)N2CCCC2)ccc1N1CCCC1,5.95% (inactive),-7.02,–,–
O=C(CSc1nncs1)Nc1ccc(Cl)cn1,-2.98% (inactive),-5.79,–,–
O=C(N1CCN=C1SCc1cccnc1)C12CC3CC(CC(C3)C1)C2,–,–,–,inactive
COC(=O)C1(Cc2cc(-c3cccc(Br)c3)no2)CCN(C(=O)OC(C)(C)C)CC1,36% (inactive),7.19,–,–

Compound,"lipid storage change, negative = inhibition",cell number change [%],Potency,outcome
Cc1cc(NS(=O)(=O)c2ccc(NC(=O)CCCC(=O)O)cc2)nc(C)n1,-13.2% (inactive),-5.64,–,–
O=C(NCc1cccnc1)C1CCCN(Cc2cnn(-c3ccccc3)c2-n2cccc2)C1 (stereo unspecified),0.331% (inactive),-3.38,–,–
COc1ccc2[nH]c(C)c(CN3CCCCC3)c(=O)c2c1,-27.3% (inactive),-15.2,–,–
Cc1cc(NC(=O)CSc2ccc(F)cc2)no1,-13.1% (inactive),–,–,–
O=C(C1CCN(S(=O)(=O)N2CCOCC2)CC1)N1CCN(Cc2ccc3c(c2)OCO3)CC1,11.7% (inactive),-10.4,–,–
COc1cc(/C=N/NC(=O)COc2ccc(-n3cnnn3)cc2)ccc1OCC(N)=O,–,7.43,–,inactive
Cc1cccc(C(=O)Nc2c3c(nn2C(C)(C)C)CS(=O)(=O)C3)c1,–,–,–,inactive
O=C(O)c1ccccc1C(=O)NCCCn1ccnc1,6.83% (inactive),7.04,–,–
CC(=O)Nc1ccc(/C=C(\C#N)C(=O)NC2CCCCC2)cc1,–,6.15,20.6 µM (active),–
COC(=O)c1cccc(NC(=O)CN2CCN(c3ccc(OC)cc3)CC2)c1,–,6.81,–,inactive
CCOc1nc(-c2ccccc2)ccc1-c1noc(-c2ccco2)n1,4.86% (inactive),-9.76,–,–
CCc1ccccc1N(CC(=O)NCC1CCCO1)C(=O)CCC(=O)Nc1cc(C)on1 (stereo unspecified),–,7.08,25.9 µM (active),–
CCCCN(C(=O)c1nn(C)c(=O)c2ccccc12)c1c(N)n(CC(C)C)c(=O)[nH]c1=O,6.7% (inactive),3.88,–,–
CCOc1cc(C(=O)NCC2CCCO2)cc(OCC)c1OCC (stereo unspecified),–,–,–,inactive
COc1cc(/C=C/C(=O)NC(C)(C)C)ccc1OCc1ccccc1,–,-27.6,29.1 µM (active),–

# From PubChem BioAssay AID2685 (National Center for Advancing Translational Sciences (NCATS), 2010)
